Screening data from PubChem BioAssay.
CYP2C9 act: human CYP2C9 activators, primary screen, biochemical, luminescence; Cytochrome P450 2C9 (Homo sapiens), P11712; 96,000 tested, 1.4% active; recombinant CYP2C9, luciferin-H conversion; hits give high values; factor 1 = untreated enzyme, 0 = blocked; activation factor at 5 µM;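 active = activation factor of 2 or more for CYP2C9 at a 5 µM dose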;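 also: 0 = sulfaphenazole-blocked wells and 1 = vehicle-only wells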
Target sequence (P11712 whole entry, looked up): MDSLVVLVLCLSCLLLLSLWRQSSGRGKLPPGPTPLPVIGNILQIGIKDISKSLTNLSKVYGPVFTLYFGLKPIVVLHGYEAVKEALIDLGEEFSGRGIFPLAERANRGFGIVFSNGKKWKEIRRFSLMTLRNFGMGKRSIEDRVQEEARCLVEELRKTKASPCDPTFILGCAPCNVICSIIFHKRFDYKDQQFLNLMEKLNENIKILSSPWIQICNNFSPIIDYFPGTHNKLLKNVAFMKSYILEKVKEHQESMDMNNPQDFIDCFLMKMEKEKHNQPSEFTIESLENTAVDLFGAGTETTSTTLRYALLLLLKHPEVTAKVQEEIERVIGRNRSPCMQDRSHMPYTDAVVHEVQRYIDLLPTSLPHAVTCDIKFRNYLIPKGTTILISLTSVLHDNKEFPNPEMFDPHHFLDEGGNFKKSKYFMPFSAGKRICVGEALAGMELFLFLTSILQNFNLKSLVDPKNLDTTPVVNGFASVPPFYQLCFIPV
CYP2C19 inh: blockers of cytochrome P450 2C19 activity – biochemical, luminescence, ADME assay, primary screen; inhibition, % at 5 µM; CYP2C19 Supersomes, luciferin-H EGE luminescence, 30 min; AID 778, 2007; 96,000 tested, 21% active; P33261;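 active = CYP2C19 inhibition above a set limit at 5 µM in the primary screen, cut at about 50% in these data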;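 also: plate controls were negative control wells for no effect and 2.5 mM tranylcypromine positive control for full effect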
PostGolgi ctrl: growth inhibition of yeast control strain, primary screen, counter-screen for post-Golgi transport modulator project; efflux-deficient yeast background strain, growth absorbance A615, 16 h; inhibition, % at 10 µM; 98,000 tested, 5% active
PostGolgi yeast: phenotypic screen on post-Golgi transport, primary screen. inhibition, % at 10 µM. AID 739, 2007. 98,000 tested, 0.9% active. post-Golgi transport phenotypic cell assay;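 also: yeast cells grown in 1536-well plates; yeast grown about 18 h at 30C before absorbance read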
CYP2C9 inh: blockers of cytochrome P450 2C9 activity – biochemical, luminescence, ADME assay, primary screen. P11712. inhibition, % at 5 µM. 96,000 tested, 20% active. AID 777, 2007. CYP2C9 Supersomes, luciferin-H conversion;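 active = blocking of liver enzyme CYP2C9 beyond about 50% at 5 µM, limit read from the data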
CYP2C19 act: human CYP2C19 activators, primary screen, biochemical, luminescence; Cytochrome P450 2C19 (Homo sapiens), P33261; recombinant CYP2C19, luciferin-H EGE luminescence; hits give high values; 0 = fully inhibited enzyme, 1 = untreated enzyme; activation factor at 5 µM; 96,000 tested, under 10 active; AID 1025, 2008;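 active = activation factor of at least 2 at 5 µM in the primary screen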;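 also: 0 = wells with 2.5 mM tranylcypromine and 1 = vehicle-only wells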
An asterisk follows results filed as active; . = no result given. Sampled rows, rich in hits. Any-hit rate of the full collection: about 32%. Rule as the data show it, unless noted: active = inhibition above about 30%; inactive = the rest.

SMILES | CYP2C9 act | CYP2C19 inh | PostGolgi ctrl | PostGolgi yeast | CYP2C9 inh | CYP2C19 act
Nc1cc(C(=O)N2CCCC2)cc(C(=O)N2CCCC2)c1 | 1 | 0 | -11 | -4 | -3 | 1
Cc1ccc(C)c2nc(SCC(=O)N3CCCc4ccccc43)c(C#N)cc12 | 0.8 | 6 | 10 | -5 | 25 | 0.9
CC(C)(C)Nc1nc2nonc2nc1NC(C)(C)C | 0.9 | -6 | 13 | -4 | 6 | 1.1
CCC(C)NC(=O)C1CCN(S(=O)(=O)N2CCCC2)CC1 (centres undefined) | 1 | -5 | 31* | -10 | 0 | 1.1
COC(=O)c1ccc(NC(=O)CN2CCN(c3ccc(Cl)cc3)CC2)cc1 | 1 | 4 | 16 | 44* | 4 | 1
COc1ccccc1C(=O)Nc1ccc(S(=O)(=O)Nc2cc(C)nc(C)n2)cc1 | 0.4 | 0 | -3 | 5 | 56* | 1
CCCN1CCN(CCCNC(=O)Cn2nc(-c3ccccc3)ccc2=O)CC1 | 1 | -3 | -1 | -2 | 2 | 1
CCOc1ccc(C(=O)N2CCN(c3cccc(C)c3C)CC2)cc1 | 0.7 | 19 | 19 | 17 | 27 | 0.8
CCOC(=O)c1c(C)sc2c1N(C(=O)CN1CCOCC1)c1cc(Cl)ccc1S2 | 0.9 | 20 | 54* | -9 | 14 | 0.8
CCCCOC(=O)n1ccc(C(=O)Nc2ccccc2OC)n1 | 2.1* | 10 | 1 | 2 | -111 | 0.9
CCC(C)(C)NC(=O)CN(C(=O)c1snc(C(N)=O)c1N)c1ccc(OC)c(OC)c1 | 0.8 | -14 | 30 | 3 | 18 | 1.1
O=c1[nH]cnc2cc(Cl)ccc12 | 0.9 | -6 | 0 | -8 | 5 | 1.1
COc1ccc(-c2csc(C3=C(O)CN(Cc4ccc(S(N)(=O)=O)cc4)C3=N)n2)cc1OC | 1 | 26 | 13 | -7 | 5 | 0.7
Cc1cccc(-c2noc(CN(C(=O)C34CC5CC(CC(C5)C3)C4)C(C)C)n2)c1 | 0.6 | -6 | 17 | -4 | 38 | 1.1
Cc1cc(C)nc(N2CCCC(C(=O)NCc3cccs3)C2)n1 (centres undefined) | 1.2 | 29 | 3 | -7 | -20 | 0.7
CNc1c([N+](=O)[O-])cnn1-c1ccc(Cl)cc1Cl | 0.7 | 53* | 6 | -2 | 34 | 0.5
COC(=O)c1ccc(N2C(=O)c3ccc(OC)c(OC)c3C2=O)cc1 | 1 | 1 | . | . | 0 | 1
O=C(NCCOc1cccc(Cl)c1Cl)c1cc(-n2cnnc2)ccc1Cl | 0.5 | 70* | 6 | -2 | 54* | 0.3
COc1ccc(C)cc1S(=O)(=O)N1CCC(C)CC1 | 1.4 | 32 | 42* | 5 | -37 | 0.7
Cc1ccc(-c2csc(/C(C#N)=C(\O)CN3CCN(C(=O)c4ccco4)CC3)n2)cc1 | 0.5 | 1 | 3 | 0 | 48 | 1
COC(=O)c1cccc(N2C(=O)C(Cl)=C(N3CCOCC3)C2=O)c1 | 0.5 | 61* | 22 | 9 | 49 | 0.4
N#Cc1ccccc1NC(=O)CSc1nnc(-c2ccc(F)cc2)n1-c1ccccc1 | 0.5 | 63* | 15 | 5 | 45 | 0.4
O=C1C2C3C=CC([C@@H]2C(=O)N1Cc1cccnc1)C31CC1 (some centres undefined) | 0.9 | 72* | -7 | 14 | 6 | 0.3
Cc1c(NC(=O)c2cccc(S(=O)(=O)N3CCOCC3)c2)c(=O)n(-c2ccccc2)n1C | 1 | 6 | 2 | -4 | -2 | 0.9
Cc1oc(C)c2c(=O)ccc3c(c12)OC(N)=C(C#N)C3c1ccccc1Cl (centres undefined) | 0.5 | 22 | 11 | -2 | 53* | 0.8
SMILES | CYP2C9 act | CYP2C19 inh | PostGolgi ctrl | PostGolgi yeast | CYP2C9 inh | CYP2C19 act
CCOC(=O)/C=C1\SCC(=O)N1CC(O)CN1C(=O)CS/C1=C\C(=O)OCC | 1 | 16 | -1 | 4 | -2 | 0.8
CC1=CC(C)(C)N2C(=O)C3(SCC(=O)N3c3ccc(O)cc3)c3cc(C)cc1c32 (centres undefined) | 0 | 87* | 15 | -2 | 97* | 0.1
Cc1ccc(N=C(NOCc2ccc(Cl)cc2Cl)c2nonc2N)c(C)c1 | 0.3 | 42 | 27 | -5 | 74* | 0.6
Cn1c(SCC(=O)N2CCN(c3ccccc3)CC2)nnc1-c1c[nH]c2ccccc12 | 0.8 | 54* | -13 | 3 | 16 | 0.5
COc1ccc(S(=O)(=O)N2CCCC2C(=O)Nc2nccs2)cc1 (centres undefined) | 0.8 | 0 | 4 | 1 | 23 | 1
CCOC(=O)c1ccc(Cn2c(-c3ccccc3)nnc2-c2ccccc2)o1 | 0.4 | 31 | 21 | 0 | 58* | 0.7
O=C(CSc1nnc(-c2ccc3c(c2)OCCO3)o1)NC1CCCCC1 | 1.1 | -7 | . | . | -11 | 1.1
COc1ccccc1Nc1nc(C2(C)CCC(=O)O2)cs1 (centres undefined) | 0.6 | 81* | 20 | 3 | 39 | 0.2
N#C/C(=C/c1ccc(Sc2nc3ccccc3[nH]2)o1)c1cccc(Br)c1 | 0 | 96* | 32* | 0 | 97* | 0
CS(=O)(=O)N1CCC(C(=O)N2CCC(Cc3ccccc3)CC2)CC1 | 1 | 9 | 6 | 1 | 1 | 0.9
CC(C)(CO)NC(=O)CCCOc1ccc(Cl)cc1Cl | 0.8 | 55* | 5 | 0 | 22 | 0.4
O=C(CN1C(=O)CC(c2ccco2)Sc2ccccc21)NCC1CCCO1 (centres undefined) | 1 | -3 | 9 | 19 | 0 | 1
Cc1ccc(OCc2nc(-c3ccc(Cl)cc3)n[nH]2)cc1 | 0.1 | 95* | 14 | 6 | 94* | 0
COc1cc(-c2nc3ccccn3c2NCC2CCCO2)ccc1O (centres undefined) | 1 | 0 | 8 | 10 | 0 | 1
CC12CCC(C(=O)NCc3ccccc3)(OC1=O)C2(C)C (centres undefined) | 1.2 | -8 | 6 | -2 | -25 | 1.1
CCCCNC(=O)c1onc(CSc2cccc(Cl)c2)c1C(=O)O | 0.2 | 28 | 14 | 2 | 84* | 0.7
CCC(Sc1nc2ccccc2c2nc3ccccc3n12)C(=O)NCc1ccco1 (centres undefined) | 0.2 | 6 | 22 | -4 | 78* | 0.9
O=C1CC(=O)C(n2cncn2)C(c2ccc(Cl)cc2)C1 (centres undefined) | 0.9 | 6 | 4 | -3 | 10 | 0.9
CN(C)c1ccc(/C=C/c2cc[n+](C)cc2)cc1 | 1 | 0 | 2 | -6 | 0 | 1
Cn1c(COc2ccc3ccccc3c2)nnc1SCC(=O)O | 1.1 | -1 | 14 | -5 | -10 | 1
O=[N+]([O-])c1ccc(N2CCCCC2)c(Cl)c1N1CCCCC1 | 0.5 | 41 | 1 | -6 | 50* | 0.6
c1ccc(OCCn2cnc3ccccc32)cc1 | 0.9 | 27 | 34* | 12 | 11 | 0.7
Cc1ccc2nsnc2c1N(S(C)(=O)=O)S(C)(=O)=O | 0.8 | 63* | -11 | -5 | 21 | 0.4
Cc1nc2ccc(NC(=O)c3ccc(F)c(S(=O)(=O)N4CCOCC4)c3)cc2s1 | 0.7 | 18 | -2 | 4 | 27 | 0.8
Cc1ccc(C(=O)Nc2c3c(nn2C(C)(C)C)CS(=O)(=O)C3)cc1C | 1.1 | 99* | 13 | 3 | -12 | 0
c1ccc(-n2nnnc2Oc2ccc(-c3nnco3)cc2)cc1 | . | . | 42* | 0 | . | .
